Source: the supplement of paper PMC9844399
Counter-ions that a name gives are not always drawn.

system: HeLa; test: nuclear count per well, robust Z-score vs DMSO; higher = more cells (less toxicity); details: 10 µM; 6 h
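Further: Hoechst-stained nuclei counted by automated confocal imaging of four fields per well in 384-well plates, with the robust Z-score based on the per-plate DMSO median and robust SD.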

Row | Compound | nuclear count per well
1 | CCN(CC)C(=O)C1(c2ccccc2)CC1CN (stereo unspecified) | -0.371
2 | CC(=O)c1ccc(S(=O)(=O)NC(=O)NC2CCCCC2)cc1 [Acetohexamide] | 0.532
3 | Cc1c2oc3c(C)ccc(C(=O)N[C@@H]4C(=O)N[C@H](C(C)C)C(=O)N5CCC[C@H]5C(=O)N(C)CC(=O)N(C)[C@@H](C(C)C)C(=O)O[C@@H]4C)c3nc-2c(C(=O)N[C@@H]2C(=O)N[C@H](C(C)C)C(=O)N3CCC[C@H]3C(=O)N(C)CC(=O)N(C)[C@@H](C(C)C)C(=O)O[C@@H]2C)c(N)c1=O [Actinomycin D] | -9.21
4 | CC(C(=O)O)c1ccc(-c2ccccc2)c(F)c1 (stereo unspecified) [Flurbiprofen] | 0.165
5 | Cc1cccc(C)c1OCC(C)N (stereo unspecified) | 0.0147
6 | CC(=O)O[C@H]1C[C@@H]2CC[C@@H]3[C@H](CC[C@@]4(C)[C@H]3C[C@H]([N+]3(C)CCCCC3)[C@@H]4OC(C)=O)[C@@]2(C)C[C@@H]1N1CCCCC1 [Vecuronium Bromide] | -1
7 | CN1[C@@H]2CC[C@H]1C[C@@H](OC(c1ccccc1)c1ccccc1)C2 [Benztropine Mesylate] | 0.869
8 | Nc1nc2[nH]cc(CCc3ccc(C(=O)N[C@@H](CCC(=O)O)C(=O)O)cc3)c2c(=O)[nH]1 [Pemetrexed Disodium] | -0.566
9 | CCN(CC)CCOc1ccc(C(=C(Cl)c2ccccc2)c2ccccc2)cc1 [Clomiphene citrate salt] | 1.23
10 | Cn1cc(C2=C(c3cn(CCCSC(=N)N)c4ccccc34)C(=O)NC2=O)c2ccccc21 | -9.17
11 | O=C1CCCC(=O)C1C(=O)c1ccc(C(F)(F)F)cc1[N+](=O)[O-] [Nitisinone] | -0.815
12 | CN(C)CCc1c[nH]c2ccc(C[C@H]3COC(=O)N3)cc12 [Zolmitriptan] | -0.0411
13 | CCCNC(=O)NS(=O)(=O)c1ccc(Cl)cc1 [Chlorpropamide] | -0.00913
14 | C[C@@H](CN1CCC(n2c(=O)[nH]c3cc(Cl)ccc32)CC1)NC(=O)c1ccc2ccccc2c1 | -0.404
15 | CC(C)[C@H](NC(=O)OCc1ccccc1)C(=O)N[C@H](C=O)Cc1ccccc1 [Calpain Inhibitor III] | -0.0197
16 | CCCCC/C=C\C[C@@H](O)/C=C/C=C/C=C\[C@@H](O)CCCC(=O)O [Leukotriene B4] | -0.213

Row | Compound | nuclear count per well
17 | CCCCC[C@H](O)/C=C/[C@H]1[C@H](O)CC(=O)[C@@H]1CCCCCCC(=O)O [Prostaglandin  E1] | 0.229
18 | CC(=O)Oc1cc2c(s1)CCN(C(C(=O)C1CC1)c1ccccc1F)C2 (stereo unspecified) [Prasugrel] | -0.0809
19 | Cn1cc(C2=C(c3ccc(Cl)cc3Cl)C(=O)NC2=O)c2ccccc21 | -0.0311
20 | COc1cccc2c1C(=O)c1c(O)c3c(c(O)c1C2=O)C[C@@](O)(C(=O)CO)C[C@@H]3O[C@H]1C[C@H](N)[C@@H](O)[C@H](C)O1 | -8.97
21 | Cc1cnc(C(=O)NCCc2ccc(S(=O)(=O)NC(=O)NC3CCCCC3)cc2)cn1 [Glipizide] | 0.529
22 | COC1=C(OC)C(=O)c2ccccc2C1=O [2,3-Dimethoxy-1,4-naphthoquinone] | -5.79
23 | CC(C)=CC[C@@H](O)C1=CC(=O)c2c(O)ccc(O)c2C1=O [Shikonin] | -1.02
24 | Cc1ccc(Nc2nccc(N(C)c3ccc4c(C)n(C)nc4c3)n2)cc1S(N)(=O)=O | -0.0602
25 | COc1ccc2c(c1)c(C1=C(c3c[nH]c4ccccc34)C(=O)NC1=O)cn2CCCN(C)C | -1.12
26 | O=C1OCCN1/N=C/c1ccc([N+](=O)[O-])o1 [Furazolidone] | 1.68
27 | CCCCCCc1ccc(O)cc1O [Hexylresorcinol] | -0.222
28 | CC(=O)O[C@H]1C(=O)[C@@]2(C)[C@H]([C@H](OC(=O)c3ccccc3)[C@]3(O)C[C@H](OC(=O)[C@H](O)[C@@H](NC(=O)c4ccccc4)c4ccccc4)C(C)=C1C3(C)C)[C@]1(OC(C)=O)CO[C@@H]1C[C@@H]2O [Paclitaxel (Taxol)] | -4.17
29 | COC(=O)CCc1ccc(OCC(O)CNC(C)C)cc1 (stereo unspecified) [Esmolol] | 0.277
30 | O=C(O)COCCN1CCN([C@H](c2ccccc2)c2ccc(Cl)cc2)CC1 [Levocetirizine Dihydrochloride] | 0.431
31 | C[C@H]1c2cccc(O)c2C(=O)C2=C(O)[C@]3(O)C(=O)C(C(N)=O)=C(O)[C@@H](N(C)C)[C@@H]3[C@@H](O)[C@@H]21 [Doxycycline Monohydrate] | -0.308
